Source: PubChem BioAssay AID1159580 (chemical genetic matrix, 2015)
The campaign covered roughly 5,500 compounds. About 2,000 (36%) were called active. Inconclusive results (about 18%) are left out. Rule as the data show it: active = normalized growth mostly below about 0.91 (no sharp cut-off); inconclusive = no clear call, values can overlap the other calls; inactive = mostly above about 0.92. The list shows a part of the results.

Experiment: chemical genetic growth profiling, strain panel (AID 1159580);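 also: tested at 20 µM; growth read once vehicle control cultures reached saturation at 30 °C; 1 = growth at the plate median or of vehicle wells; lower values mean less growth of the strain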
Conditions: S. cerevisiae deletion strains, growth OD
[1] = locus YDL101C, strain DUN1, hits give low values
[2] = locus YHR030C, strain SLT2, hits give low values

Measured: normalized growth

C=CCC1C(=O)N(S(=O)(=O)c2ccc(Cl)cc2)N=C1CCC (stereo unspecified)
inactive: locus YAR019C, strain CDC15, hits give low values 0.992 | locus YBL105C, strain PKC1, hits give low values 0.994 | locus YBR135W, strain CKS1, hits give low values 0.998 | locus YBR136W, strain MEC1, hits give low values 0.987 | locus YBR160W, strain CDC28, hits give low values 0.997 | locus YDL017W, strain CDC7, hits give low values 0.996 | locus YDL028C, strain MPS1, hits give low values 0.995 | [1] 0.991 | locus YDL108W, strain KIN28, hits give low values 0.989 | locus YDL132W, strain cdc53, hits give low values 0.994 | locus YDL214C, strain PRR2, hits give low values 0.951 | locus YDR052C, strain DBF4, hits give low values 0.999 | locus YDR054C, strain cdc34, hits give low values 0.996 | locus YDR226W, strain ADK1, hits give low values 0.996 | locus YDR477W, strain SNF1, hits give low values 0.981 | locus YER123W, strain YCK3, hits give low values 0.961 | locus YER133W, strain GLC7, hits give low values 0.986 | locus YFL009W, strain cdc4, hits give low values 0.993 | locus YFL029C, strain CAK1, hits give low values 0.984 | locus YFR003C, strain YPI1, hits give low values 0.996 | locus YFR019W, strain FAB1, hits give low values 0.977 | locus YFR028C, strain CDC14, hits give low values 0.991 | locus YGR040W, strain KSS1, hits give low values 0.97 | locus YGR052W, strain FMP48, hits give low values 1.06 | locus YGR092W, strain DBF2, hits give low values 0.997 | [2] 1.05 | locus YHR079C, strain IRE1, hits give low values 0.97 | locus YHR082C, strain KSP1, hits give low values 1.01 | locus YHR205W, strain SCH9, hits give low values 0.972 | locus YIL147C, strain SLN1, hits give low values 0.992 | locus YJL095W, strain BCK1, hits give low values 0.993 | locus YJL128C, strain PBS2, hits give low values 0.943 | locus YJL157C, strain FAR1, hits give low values 0.983 | locus YJR016C, strain ILV3, hits give low values 0.994 | locus YJR066W, strain TOR1 (second series), hits give low values 0.978 | locus YJR066W, strain TOR1, hits give low values 0.986 | locus YKL048C, strain ELM1, hits give low values 0.962 | locus YKL067W, strain YNK1, hits give low values 0.964 | locus YKL101W, strain HSL1, hits give low values 0.942 | locus YKL193C, strain SDS22, hits give low values 0.995 | locus YKL203C, strain TOR2, hits give low values 1.04 | locus YLR113W, strain HOG1, hits give low values 0.887 | locus YLR133W, strain CKI1, hits give low values 0.965 | locus YLR403W, strain SFP1, hits give low values 1 | locus YML070W, strain DAK1, hits give low values 0.963 | locus YMR001C, strain CDC5, hits give low values 0.991 | locus YMR205C, strain PFK2 (second series), hits give low values 0.966 | locus YMR277W, strain FCP1, hits give low values 0.999 | locus YNL006W, strain LST8, hits give low values 0.999 | locus YNL020C, strain ARK1, hits give low values 0.962 | locus YNL161W, strain CBK1, hits give low values 0.994 | locus YNL183C, strain NPR1, hits give low values 0.98 | locus YNL207W, strain RIO2, hits give low values 0.995 | locus YNL222W, strain SSU72, hits give low values 0.994 | locus YNL307C, strain MCK1 (second series), hits give low values 0.989 | locus YOL078W, strain AVO1, hits give low values 0.995 | locus YOL136C, strain PFK27, hits give low values 0.968 | locus YOR061W, strain CKA2, hits give low values 0.97 | locus YOR119C, strain RIO1, hits give low values 1.01 | locus YOR231W, strain MKK1, hits give low values 0.968 | locus YOR329C, strain SCD5, hits give low values 0.996 | locus YPL031C, strain PHO85, hits give low values 0.953 | locus YPL153C, strain RAD53, hits give low values 0.977 | locus YPL204W, strain HRR25, hits give low values 0.998 | locus YPL209C, strain IPL1, hits give low values 0.994 | locus YPL256C, strain CLN2, hits give low values 0.916 | locus YPR025C, strain CCL1, hits give low values 0.994 | locus YPR106W, strain ISR1, hits give low values 0.988 | locus YPR111W, strain DBF20, hits give low values 0.978 | strain NNK1, hits give low values 0.982 | strain TSCII, hits give low values 0.989

NC(=O)C1=C(O)C(=O)N(C2CCCCC2)C1
inactive: locus YAL013W, strain DEP1, hits give low values 0.992 | locus YBR229C, strain ROT2, hits give low values 1.01 | [1] 1.02 | locus YDR150W, strain NUM1, hits give low values 1.03 | locus YEL061C, strain CIN8, hits give low values 0.995 | locus YGR078C, strain PAC10, hits give low values 1 | [2] 1.05 | locus YHR087W, strain rtc3, hits give low values 0.99 | locus YJR043C, strain POL32, hits give low values 1.02 | locus YJR075W, strain HOC1, hits give low values 1.01 | locus YKL190W, strain CNB1, hits give low values 1.01 | locus YLR039C, strain RIC1, hits give low values 1.02 | locus YLR058C, strain SHM2 (second series), hits give low values 1.01 | locus YLR085C, strain ARP6, hits give low values 1.03 | locus YLR262C, strain YPT6, hits give low values 1 | locus YML094W, strain GIM5, hits give low values 1 | locus YMR219W, strain ESC1, hits give low values 1.01 | locus YMR263W, strain SAP30, hits give low values 1 | locus YNL153C, strain GIM3, hits give low values 1.01 | locus YNL298W, strain CLA4 (second series), hits give low values 1.02 | locus YNL322C, strain KRE1, hits give low values 0.998 | locus YNR030W, strain Alg12, hits give low values 1.03 | locus YPL055C, strain LGE1, hits give low values 0.999 | locus YPL241C, strain CIN2, hits give low values 0.974 | locus YPR135W, strain CTF4, hits give low values 1.06
